Source: PubChem (National Center for Advancing Translational Sciences (NCATS))
HttQ103 aggreg: qHTS Multiplex Assay to Identify Dual Action Probes in a Cell Model of Huntington: Aggregate Formation (GFP); hit rate 1.1% among 220,000; Potency, µM (highest dose often 46.1 µM), actives largely listed as inhibitors; PC12 HttQ103-GFP aggregates, Acumen cytometry, 40 h; note: nearly all actives have a fitted effect of over 60% in size
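Using laser scanning cytometry, GFP-positive aggregates were counted after lysis of PC12 cells induced with 100 nM tebufenozide to express HTT exon 1 Q103–GFP. Compounds were tested in titration.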
HPGD block: qHTS Assay for Inhibitors of HPGD (15-Hydroxyprostaglandin Dehydrogenase). 15-hydroxyprostaglandin dehydrogenase [NAD(+)] (Homo sapiens), P15428. purified HPGD, NADH fluorescence kinetic, PGE2 substrate. Potency, µM, most hits filed as inhibitors. hit rate 4.3% among 150,000. AID 894, 2007; active = well fitted inhibition curve with a large enough effect, not every such curve was filed as active; inconclusive = small, poorly fitted or top-dose-only effect, or another doubt; inactive = no such curve, though single readings can be large or run the other way
Target sequence (P15428 whole entry, looked up): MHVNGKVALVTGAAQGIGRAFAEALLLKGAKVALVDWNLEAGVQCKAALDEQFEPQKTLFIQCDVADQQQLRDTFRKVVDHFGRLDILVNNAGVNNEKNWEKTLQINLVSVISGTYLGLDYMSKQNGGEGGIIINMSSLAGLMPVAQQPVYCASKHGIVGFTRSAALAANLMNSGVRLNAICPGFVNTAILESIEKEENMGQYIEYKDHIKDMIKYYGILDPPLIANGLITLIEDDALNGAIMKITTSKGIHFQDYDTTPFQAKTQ
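NADH formation kinetics: reaction with 30 uM PGE2 and 1 mM NAD+ (final), 20 nM enzyme, Tris-HCl pH 8 with Tween 20, after 15 min compound preincubation at room temperature. Fluorescence change, last versus first of five reads.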
HTT ATP protect: qHTS Multiplex Assay to Identify Dual Action Probes in a Cell Model of Huntington: Cytoprotection (ATP) | hit rate 0.14% among 230,000 | Potency, µM (top dose mostly 56.4 µM), hits mostly activators | AID 1471, 2008 | PC12 HTT-Q103 induced, cytoprotection, ATP luminescence, 40 h; note: nearly all actives have a fitted effect of over 45% in size
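Stable PC12 Q103-GFP cells in serum-supplemented, phenol red-free DMEM; induction by tebufenozide at 100 nM final; compound dose series; cell viability quantified luminescently from ATP.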
IMPase inh: qHTS Assay for Identifying the Cell-Membrane Permeable IMPase Inhibitors | 120,000 tested, under 10 active | AID 901, 2007 | CHO-M1 cells, IP1 accumulation, HTRF TR-FRET ratio | inhibition (IP1 accumulation), % at 46.1 µM; active = well fitted curve in the direction sought with a large enough effect in the signal ratio, not every such curve was filed as active; inconclusive = small, poorly fitted or top-dose-only effect, or a change in a side signal; inactive = no such curve, though single readings can be large or run the other way; the % refers to the signal ratio;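 note: cells stimulated with carbachol in lithium chloride buffer; higher means more IMPase inhibition seen as more IP1 and lower FRET ratio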
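Carbachol-driven Gq signalling in CHO-M1 cells (2000/well) generates IP1. Compounds that block IMPase raise IP1 and so reduce the FRET signal from Eu-anti-IP1 and d2-IP1 after a 10 min room-temperature lysis.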
ALDH1A1 inh: qHTS Assay for Inhibitors of Aldehyde Dehydrogenase 1 (ALDH1A1) | Aldehyde dehydrogenase 1A1 (Homo sapiens), P00352 | Purified ALDH1A1, NADH fluorescence, propionaldehyde substrate | Potency, µM (titrated, usually from 75.3 µM), actives largely listed as inhibitors | hit rate 7.3% among 220,000 | AID 1030, 2008; active = well fitted inhibition curve with a large enough effect, not every such curve was filed as active; inconclusive = small, poorly fitted or top-dose-only effect, or another doubt; inactive = no such curve, though single readings can be large or run the other way
Target sequence (P00352 whole entry, looked up): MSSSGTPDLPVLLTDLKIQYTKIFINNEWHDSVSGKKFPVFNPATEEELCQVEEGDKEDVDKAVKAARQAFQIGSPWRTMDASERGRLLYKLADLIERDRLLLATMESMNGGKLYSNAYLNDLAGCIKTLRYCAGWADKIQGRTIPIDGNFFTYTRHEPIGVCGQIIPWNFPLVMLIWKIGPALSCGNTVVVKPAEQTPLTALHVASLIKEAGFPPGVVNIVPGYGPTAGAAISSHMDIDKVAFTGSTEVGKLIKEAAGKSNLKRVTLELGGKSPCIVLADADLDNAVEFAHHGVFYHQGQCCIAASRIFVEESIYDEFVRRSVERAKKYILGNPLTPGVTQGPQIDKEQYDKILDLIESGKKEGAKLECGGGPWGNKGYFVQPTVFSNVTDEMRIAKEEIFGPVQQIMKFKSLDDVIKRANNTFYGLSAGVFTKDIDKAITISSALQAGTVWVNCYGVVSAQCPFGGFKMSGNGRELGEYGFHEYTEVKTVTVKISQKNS
IMPase Li inh: qHTS Assay for Identifying the Cell-Membrane Permeable IMPase Inhibitors: Potentiation with Lithium | CHO-M1 cells, IP1 TR-FRET (IP-One), carbachol + lithium | Potency, µM (doses to about 59.4 µM), actives largely listed as inhibitors | hit rate 0.35% among 210,000;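 note: IP1 builds up when IMPase is blocked and the TR-FRET signal falls; nearly all actives have a fitted effect of over 50% in size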
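CHO-M1, 2000 cells/well, 16–30 h culture; cpd + low Li+, 30 min 37C; lysis with d2-IP1/Eu-anti-IP1 Ab, 10 min RT; TR-FRET 665/620 ratio and 620 channel; AC50 via Hill.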
Numbers stand for hits; - = inactive; ? = inconclusive; . = no result given; ! = not active in a repeat; [ ] = dose if it differs, or a comment. Only some compounds are listed: those with a hit (about 9.4% of all), similar ones and a draw of the others. Unless noted, calls come from the whole dose curve; as a rule, active = well fitted curve in the direction sought with a large enough effect; inconclusive = small, poorly fitted or top-dose-only effect, or another doubt; inactive = no such curve, though single readings can be large; an effect the other way counts as inactive or inconclusive.

SMILES | HttQ103 aggreg | HPGD block | HTT ATP protect | IMPase inh | ALDH1A1 inh | IMPase Li inh
CCCCC[CH2][Hg][S]C1=C2N=CNC2NC(N)=N1 (stereo not given) | . | 0.708µM | . | . | 0.316µM | -
COC(=O)CCC(=O)Nc1sc(Cc2ccccc2)c(C)c1C(N)=O | -[9.22 µM] | . | -[10 µM] | . | 2µM | -
CC(=O)OCC(=O)C1CCC2C3CC=C4CC(O)CC[C@@]4(C)C3CC[C@]12C (stereo not given in full) | . | - | . | . | ? | -
COC(=O)CC1(Cc2ccccc2)C(=O)NC(=O)NC1=O | - | - | -[0.074 µM] | - | - | -
O=C(c1ccc2nc(-c3ccco3)c(-c3ccco3)nc2c1)N1CCC2(CC1)OCCO2 | - | ? | -[10 µM] | - | ? | -
OC[P+](CO)(CO)CO | . | - | - | . | - | -
ClCBr | . | - | - | . | - | -
Cc1ccc(NC(=S)NCC2CCCO2)cc1 (stereo not given) | - | 25µM | - | - | - | -
Cc1[nH]n(-c2ccccc2)c(=O)c1C(c1cccc([N+](=O)[O-])c1O)c1c(C)[nH]n(-c2ccccc2)c1=O | ? | 28.2µM | -[10 µM] | . | 15.8µM | -
CC[C@@]1(O)C(=O)OCc2c1cc1n(c2=O)Cc2cc3c(O)cccc3nc2-1 | . | . | - | . | ? | 8.91µM
Fc1ccc(C2=CCN(C(c3ccc(Cl)cc3)c3nnnn3Cc3ccccc3)CC2)cc1 (stereo not given) | - | - | -[10 µM] | . | ? | -
CNc1ccc2oc(C[C@@H]3OC4(CC[C@@H]3C)O[C@H](C(C)C(=O)c3ccc[nH]3)[C@H](C)C[C@H]4C)nc2c1C(=O)O (stereo not given in full) | . | - | . | . | ? | -
O=C(Nc1nnc(SCc2ccccc2Cl)s1)C1COc2ccccc2O1 (stereo not given) | - | 15.8µM | - | - | ? | -
NC(=S)c1cn(C2OC(CO)C(O)C2O)c2ncnc(N)c12 (stereo not given) | 2.82µM | . | -[10 µM] | . | 7.94µM | .
Cl.Cl.Cl.Cl.Cl.Cl.N.N.N.N.NNNNN.NNNNN.O.O.[Ru].[Ru].[Ru] | . | - | - | - | - | -
O=C1CN=C(c2cccs2)c2c(sc3c2CCCC3)N1 | - | ? | - | - | ? | -
CN(C)CCC(C#N)(c1ccccc1)c1ccccc1 | . | - | -[10 µM] | . | -[13.5 µM] | -
Cc1ccc(S(=O)(=O)N[C@@H](CCCCN)C(=O)CCl)cc1 | - | ? | - | - | 8.91µM | -
COc1ccc(CN2C(=O)NC(=O)/C(=C/c3ccc([N+](=O)[O-])s3)C2=O)cc1 | -[9.22 µM] | . | -[10 µM] | . | 4µM | .
O=[N+]([O-])c1cc(F)c(N2CCCCCC2)cc1N1CCNCC1 | - | . | - | . | 7.1µM | -
CCCCCCn1c(N)c(C(=O)NCCN2CCOCC2)c2nc3ccccc3nc21 | 32µM | ? | -[0.074 µM] | - | ? | -
C#CCO | . | - | - | . | 22µM | -
CN(C)c1ccc(N(C)C)cc1 | . | - | - | . | ? | -
CN1C(=O)C(=Cc2c(OCc3cnc(Cl)s3)ccc3ccccc23)C(=O)N(C)C1=O | -[9.22 µM] | . | - | . | 2.24µM | -
CC(=O)C(Sc1ncnc2c1nnn2-c1ccc(F)cc1)C(=O)N(C)C (stereo not given) | - | 11.2µM | - | - | 2.51µM | -
SMILES | HttQ103 aggreg | HPGD block | HTT ATP protect | IMPase inh | ALDH1A1 inh | IMPase Li inh
CCOc1cc(C=O)ccc1O | . | - | - | . | 25.1µM | -
O=c1c2ccccc2nc(-c2ccoc2)n1-c1ccccc1Cl | - | - | - | - | 16µM | -
C=CC(=O)OCC(CC)CCCC (stereo not given) | . | - | - | . | - | -
O=CC1=C(N2CCOCC2)/C(=C\c2ccccc2)CC1 | - | . | - | . | 3.5µM | -
CC(C)c1ccc(N=Nc2c(O)[nH]c(=O)[nH]c2=O)cc1 | -[9.22 µM] | . | -[10 µM] | . | . | .
COc1ccc(N2C(=O)NC(=O)/C(=C\c3ccc([N+](=O)[O-])s3)C2=O)cc1 | - | . | - | . | 40µM | -
N#CSCSC#N | . | 6.31µM | - | . | 0.112µM | -
O=[N+]([O-])c1ccc(N2CCNCC2)cc1N1CCCCCC1 | - | . | - | . | 4.5µM | -
CC(=O)/C=C/c1ccccc1 | . | - | - | . | - | -
Cc1nn(C2CCOC(C)(C)C2)c2c1C(c1ccc(OC(C)C)cc1)SCC(=O)N2 (stereo not given) | - | - | - | - | ? | -
NC(Cc1ccc(Oc2cc(I)c(O)c(I)c2)c(I)c1)C(=O)O (stereo not given) | - | . | - | . | . | .
C[C@@H](Cc1ccc2c(c1)OC(C(=O)O)(C(=O)O)O2)NC[C@H](O)c1cccc(Cl)c1 | . | . | -[1.9 µM] | - | . | .
O=C(c1cc2c(s1)-c1ccccc1OC2)N1CCC2(CC1)OCCO2 | - | ? | -[10 µM] | - | ? | -
CN(C)C1C(=O)C(C(N)=O)C(=O)C2(O)C(=O)C3C(=O)c4c(O)cccc4C(C)(O)C3C(O)C12 (stereo not given) | - | ? | - | . | - | ?
COc1ccc2[nH]cc(C3=CCNCC3)c2c1 | . | - | - | - | ? | -
O=C(c1csc2c1CCCCC2)N1CCC2(CC1)OCCO2 | - | ? | - | - | 8.91µM | -
CCN1CCN(S(=O)(=O)c2cnc(Cl)c(Br)c2)CC1 | - | - | -[10 µM] | - | 1.3µM | -
CC(C)[C@@H](Br)C(=O)NCC(=O)O | . | - | -[10 µM] | . | -[13.5 µM] | -
S=C(S)N1CCCC1 | . | 10µM | ? | - | 0.794µM | -
CC[n+]1c(/C=C/N(C)c2ccccc2)sc2ccc(Cl)cc21 | 13µM | - | - | - | 16µM | -
C=C(C=O)CC1CC(O)[C@]2(C)OC3CC4OC5C[C@]6(C)O[C@]7(C)CCC8OC9C[C@]%10(C)OC%11C(C)=CC(=O)OC%11CC%10OC9C[C@@H](C)C8OC7CC6O[C@]5(C)CC5OC5C4OC3CC2O1 (stereo not given in full) | -[9.22 µM] | . | -[10 µM] | . | 4.47µM | -
CSCC[C@@H](N)P(C)(=O)O | . | - | -[10 µM] | . | -[13.5 µM] | -
CC[C@]1(OC(=O)CN)C(=O)OCc2c1cc1n(c2=O)Cc2cc3ccccc3nc2-1 | . | ? | -[10 µM] | . | ? | -
CN(C)c1ccc(/C=C2\C(=O)NC(=O)N(CCc3ccc(F)cc3)C2=O)cc1 | -[9.22 µM] | . | -[10 µM] | . | . | .
